# Laboratory results from ChEMBL document CHEMBL3988442, “University of Dundee, Small-Polar-MMV Screening Library” (2021).
# Screen size: about 48,000 compounds; about 13,000 (27%) showed an effect of 50% or more. Some of the results follow.
# Test system: Wolbachia pipientis
# Assay: Anti-Wolbachia Cell-Based Screen
# Assay type: functional
# Set-up: scale not given: in the data most compounds retested in dose-response had high values
# Details: 5 µM
row,Compound,Percent Effect [%]
1,CCn1cc(CN2CCC(O)(Cn3nc(C)ccc3=O)CC2)cn1,106.9
2,O=C(NCCc1ccsc1)c1ccoc1,7.959
3,Cc1ccc(C(=O)N2CCC(c3noc(-c4cccnc4)n3)CC2)cn1,104.3
4,CC(C(=O)N1CCCC1)n1nc(-c2cccs2)cc(N)c1=O (stereo not drawn),96.9
5,O=C1COc2cc(C(=O)N3CCCC(n4ccnc4)C3)ccc2N1 (stereo not drawn),-12.82
6,Cn1cc(CN2CCCN(C(=O)c3cc[nH]n3)CC2)cn1,-7.081
7,CC(O)CN1CCC(CNCc2cccc(Br)c2)CC1 (stereo not drawn),7.461
8,CCOCc1nc2c(c(N(C)Cc3snnc3C)n1)CCNCC2,2.794
9,CN(C)C(=O)CN1CCCc2c(F)cc(Br)cc21,1.685
10,Cc1nnc(NCc2ccc(SC(F)F)cc2)o1,-21.33
11,Cc1cc(NC(=O)CCCn2ccnc2C)nc(C(C)C)n1,-7.681
12,COCCN1CCC(Cc2cnc(-c3ccccc3C(=O)O)cn2)CC1,103.8
13,Cc1cc(C)cc(CN2CCN(Cc3ccc4nonc4c3)CC2=O)c1,-1.635
14,Cl.Cn1nc(C2CCCN(Cc3cccs3)C2)c2nccnc21 (stereo not drawn),122.9
15,NCc1cnn(-c2ccccc2C(=O)N2CCCC(C(N)=O)C2)c1 (stereo not drawn),94.05
16,O=C(Nc1cccc(N2CCN(CC3CC3)CC2)c1)C1CCOC1 (stereo not drawn),-7.118
17,CC(C)n1cnc(-c2nc(C(=O)N3CCCC3)c3ccccn23)c1,-0.8191
18,COCCN1CCN(CCS(=O)(=O)C(F)(F)F)CC1C (stereo not drawn),6.413
19,COCCN1C[C@@H]2CN(Cc3ccoc3)CCC[C@]2(C(=O)O)C1.O=C(O)C(F)(F)F.O=C(O)C(F)(F)F,-3.751
20,Cc1ccc(CN2C[C@H]3CN(Cc4ccccc4Cl)CCN3C2=O)cc1,5.801
21,CC1CCCCN1C(=O)CN1CCN(c2ccc3nncn3n2)CC1 (stereo not drawn),-2.497
22,Cc1oc(C(=O)O)cc1S(=O)(=O)Nc1cccc(-n2nccc2C)c1,-0.5451
23,CN(C(=O)c1ccncc1Cl)c1ccccc1S(C)(=O)=O,-0.2522
24,C=C(C)COc1ccccc1NC(=O)N1CCOCC1CO (stereo not drawn),6.942
25,CCCN1CCN(C(=O)c2cnccn2)[C@H]2CS(=O)(=O)C[C@H]21,-1.357
26,CC(=O)N1CCCCCC1C1CCN(Cc2nnc(C(C)(C)C)o2)CC1.Cl (stereo not drawn),-4.894

row,Compound,Percent Effect [%]
1,CCC(CC)CN1CCC2(CCC(=O)N2OCc2ccccc2F)CC1,5.285
2,COc1cccc(CN2CCCC2c2cncc(Nc3nncs3)n2)c1 (stereo not drawn),147.7
3,O=C([C@H]1CCCO1)N1CC[C@@H](O)[C@@H]1Cc1ccccc1,97.77
4,Oc1ccccc1CN1C[C@H](O)C[C@H]1c1nc(Cc2ccccc2)no1,2.62
5,COCCCNc1c(-c2ccc(C)cc2)c(=O)c1=O,103
6,CCOc1nnc(CN(CC)CC(=O)NC(C)(C)C)s1,93.91
7,Nc1ncc(CN2C[C@H](C3CC3)[C@@H](N)C2)cn1,-6.254
8,O=C(C[S+]([O-])C1CCCC1)NCCOc1cccc(Cl)c1 (stereo not drawn),-1.497
9,Cc1cnccc1CN1C[C@@H](O)[C@H](Oc2ccccc2)C1,-5.554
10,CCCN(c1ccccc1C(=O)O)S(=O)(=O)c1ccc2ccccc2c1,-7.662
11,Cn1c(C(F)(F)F)nn(CCNC(=O)CCc2ccccc2)c1=O,8.562
12,COc1ccccc1CNc1ncc(-c2cc(C)no2)c(C(C)C)n1,92
13,Cc1cc(OCc2cccc(F)c2)ccc1NC(=O)C(C)NC(N)=O (stereo not drawn),-0.2467
14,CC(C)C(=O)Nc1ncn(Cc2cccc(Br)c2)n1,13.22
15,CCc1n[nH]c(C2CN(CCc3ccncc3)CCO2)n1 (stereo not drawn),1.737
16,CCC(=O)Nc1cccc(OCC(=O)N[C@@H]2C[C@H]3CC[C@@H]2C3)c1,110
17,C=C(C)COc1ccccc1NC(=O)N1CCCCC1CO (stereo not drawn),-1.415
18,CCn1ccc2ccnc(CC3CN(C(=O)Cn4ccnc4C)C3)c21.O=CO,124.4
19,Cn1cc(Cl)cc1C(=O)N1CCC2(CCCN(CC3CC3)C2=O)C1 (stereo not drawn),-20.81
20,CN1C(=O)C2(CCN(S(C)(=O)=O)CC2)c2cc(F)ccc21.Cl,-38.1
21,Cn1c(C(N)=O)cc2c1CN(C(=O)C1CC(=O)N(C(C)(C)C)C1)CC2 (stereo not drawn),-2.281
22,CC(C)N(Cc1nc2c(cnn2C)c(=O)[nH]1)c1ccccc1,-5.677
23,CN(C)CCN(C)C(=O)c1cnc2c(c1)nc(-c1ccccc1Cl)n2C,-6.044
24,O=C1COc2cccc(OCc3ccccn3)c2N1,-1.975
25,CNC(=O)[C@@]12CCC3(CCN(S(C)(=O)=O)CC3)[C@@H]1CN(S(C)(=O)=O)C2,14.17
26,CCC1CN(C(=O)c2csc(-c3cnn(C)c3)n2)CCO1 (stereo not drawn),8.184

row,Compound,Percent Effect [%]
1,O=C(O)C(F)(F)F.c1cnc(NCc2nnn3c2CN(CC2CC2)CCC3)nc1,97.82
2,CCCc1cc(C(=O)N2CCCN(c3cccnn3)CC2)[nH]n1,-4.631
3,COCCCNc1c(-c2ccccc2)c(=O)c1=O,111.1
4,CN(C)Cc1nnc2n1CCN(c1cnccn1)CC2.O=C(O)C(F)(F)F,-7.956
5,CCc1n[nH]c(C2CN(C(=O)c3ccnc(C4CC4)n3)CCO2)n1 (stereo not drawn),101.3
6,O=C([C@H]1C[C@H]2OCC[C@H]2N(C(=O)c2ccnnc2)C1)N1CCCCO1,-6.312
7,C/C=C(/C)C(=O)NS(=O)(=O)c1ccc(Cl)cn1,2.315
8,O=C(NC[C@H]1OC[C@@H](NC2CCC(F)(F)CC2)[C@@H]1O)C1CC1,-11.71
9,CC1CN(C)CCN1C(=O)c1ccn(-c2ccccc2)n1 (stereo not drawn),92.82
10,Clc1cccc(C(NCc2ncc[nH]2)c2ccccn2)c1 (stereo not drawn),3.902
11,CN(C)C(=O)[C@@H]1CCO[C@@H]2CCN(c3ncccn3)C[C@H]21,1.087
12,Cn1c(C(N)=O)ccc1-c1ccccc1,3.483
13,O=C1CSc2ccc(C(=O)N3CCCC(n4cccn4)C3)cc2N1 (stereo not drawn),11.58
14,CCc1ccc(C(=O)N2CCC(c3nncn3CC)CC2)o1,130.6
15,Cc1cccc(S(=O)(=O)NC2CCN(CC(F)(F)F)C2)c1 (stereo not drawn),-3.118
16,CC(C)NC(=O)c1ccc2nnc(C3CCN(C(=O)NC(C)C)C3)n2c1 (stereo not drawn),5.911
17,CN1CCN(c2ncnc3c2CCN(C(=O)c2cccn2C)CC3)CC1,1.463
18,Cc1csc(N2CCCN(C(=O)C(C)n3ccnc3)CC2)n1 (stereo not drawn),-4.315
19,Cn1ncc(C(=O)N2CCCC(n3cccn3)C2)c1C1CC1 (stereo not drawn),3.227
20,Cc1cc(C)n(-c2ccc(N3CCC4(CC3)OCCO4)nc2)n1,6.34
21,Cc1ncc(CNC(CCO)C2CCCCC2)s1 (stereo not drawn),-8.339
22,Cc1cc(C)cc(OCCN(C)Cc2ccc(S(=O)(=O)N(C)C)o2)c1,89.38
23,COc1cccc(CCCNC(=O)N2CCC(O)(C(F)(F)F)C2)c1 (stereo not drawn),-22.68
24,Cc1nc(NCCSc2ccccn2)c2c(C)noc2n1,2.263
25,N#CC1(NC(=O)CNCCn2cccn2)CCCCC1,0.8723
26,CCC1CN(C(=O)c2ccccc2C#N)CCN1C(C)C (stereo not drawn),-3.955

row,Compound,Percent Effect [%]
1,Cc1nn(C)c(C)c1CCC(=O)N1CCCOC(Cn2cccn2)C1 (stereo not drawn),-1.849
2,Cc1nn(C)c(C)c1CC(=O)NCC1(C(N)=O)CCOCC1,121.1
3,O=C1CN(Cc2nnc(-c3ccc(Cl)cc3)o2)CCN1,-10.36
4,CCn1cc(-c2cncn2CCc2ccc3c(c2)OCCO3)cn1.Cl,128.2
5,CC(=O)N1N=C(c2ccccc2)OC1C(=O)NCCc1ccc(Cl)cc1 (stereo not drawn),146.7
6,O=C(COCc1nc(-c2ccncc2)no1)N1CCCC1,-11.18
7,Cc1ccc(OC2(C(=O)O)CCN(C/C=C/c3ccco3)CC2)c(C)n1,-5.357
8,CS(=O)(=O)c1snnc1C1CCCN(Cc2ccncc2)C1 (stereo not drawn),95.13
9,COc1ccc(Oc2ccc(C(F)(F)F)cn2)cc1CN1CCCC1,-1.522
10,Cc1cccc(C(=O)N2CCc3c(CN(C)C)nn(C)c3C2)n1,94.16
11,COc1cc(C)c(CNC(C)c2nc(C)cs2)cc1OC (stereo not drawn),-0.3291
12,CC(C)C(=O)NS(=O)(=O)c1ccc2c(c1)N(C)CCC2,-5.146
13,COc1cc(-c2cc(OC)c(OC)c(OC)c2)ncn1,111
14,CCN(CCc1nccs1)C(=O)c1sccc1C,-15.07
15,COc1ccnc(CN2CCC=C(C(C)NC(C)=O)C2)c1OC (stereo not drawn),-37.4
16,C[C@@H]1CN(C(=O)c2ccc(Br)cc2F)CC(C(N)=O)O1 (stereo partly drawn),-4.259
17,CC(C)(C)OC(=O)N1CCC[C@H](NCC2=CCCOC2)C1,-0.302
18,Cc1cc(C)n(CCCn2cncc2-c2ccc3c(c2)CC(C)N3C)n1.Cl (stereo not drawn),95.59
19,CC(NC(=O)CCc1nc(-c2nnc[nH]2)no1)c1ccc(F)cc1F (stereo not drawn),1.12
20,COc1ccc(NC(=O)N2CCCC(CO)C2)c(C)c1 (stereo not drawn),-14.28
21,Cc1nn(C)c(C)c1-c1ccnc(N(C)Cc2noc(C(C)C)n2)n1,-9.96
22,O=C(O)C(c1ccc2[nH]ccc2c1)N1CCN(c2cnccn2)CC1 (stereo not drawn),-11.7
23,COCCOCCNC(=O)c1ccc(N2CCC(C)=N2)cc1,-11.91
24,CCCN1CCCn2nc(CNC(=O)CCOC)cc2C1,16.28
25,O=C(O)CN1CCC(c2ccccc2)CC1,-2.297
